# Measured values from PubChem BioAssay.
# A number with no mark means an inactive call.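 The calls were made as follows: active = RAM network inhibition above 8.4% in each of two replicates, 3 SD over the compound average; inconclusive = above 8.4% inhibition in only one replicate; inactive = 8.4% inhibition or less in each replicate.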
# Experiment: RAM signaling pathway blockade in yeast – S. cerevisiae, Pdr1DBD-CYC8 efflux-inhibited sensitized strain, primary screen (AID 1298);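 also: 0% = DMSO untreated cells without growth and 100% = 10 µM 1-NA-PP1 full growth; higher means more yeast growth rescued from 5-FOA killing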
# Conditions: S. cerevisiae cbk1-as DSE1-URA3 strain, 5-FOA growth OD615, 2 d; at 50 µM; active compounds read high
row,SMILES,RAM network inhibition
1,CCOc1ccc(N2CC(C(=O)Nc3ccccc3OC)CC2=O)cc1 (stereo unspecified),0.63%
2,O=C(Cn1ncc2c1-c1ccccc1OC2)N1CCN(c2ccccn2)CC1,3.36%
3,CC1CN(c2c3c(nc4ncnn24)CCCC3)CC(C)O1 (stereo unspecified),-1.85%
4,CCOC(=O)C(CC)n1nc(C)n2c(cc3sccc32)c1=O (stereo unspecified),2.14%
5,CCOC(=O)CN(C(=O)c1ccccc1)c1ccccc1C,1.96%
6,Cc1ccc(-n2ncc3c(N4CCCC(C)C4)ncnc32)c(C)c1 (stereo unspecified),2.4%
7,CCN1CCN(C(c2cccs2)C(C)NC(=O)c2ccccc2)CC1 (stereo unspecified),5.79%
8,CC1=C(C(=O)Nc2ccc(F)cc2)C(c2cccc(C)c2)n2nc(CCCO)nc2N1 (stereo unspecified),1.3%
9,Cc1ccc(-c2noc(CN3C(C)CCCC3C)n2)cc1 (stereo unspecified),4.84%
10,CC1CCN(C(=O)CSc2nnc(Cc3cc(=O)[nH]c(=O)[nH]3)n2-c2ccc(Cl)cc2)CC1,4.41%
11,Cc1ccccc1-c1nc(CN2CCC(C(=O)N3CCC(C(N)=O)CC3)CC2)c(C)o1,2.99%
12,COc1ccc(C(=O)c2ccc(OC)c(N)c2)cc1N,2.22%
13,O=C(CC1(O)C(=O)Nc2ccccc21)c1ccc2c(c1)OCO2 (stereo unspecified),4.82%
14,CCOC(=O)c1[nH]c(C)c(C(=O)NC)c1C,-1.66%
15,CN(C1CCCCC1)S(=O)(=O)c1ccc(S(=O)(=O)N2CCN(CCC#N)CC2)cc1,1.41%
16,CC1CCCCC1NC(=O)Cn1ncc2ccccc21 (stereo unspecified),0.04%
